Drawing on PubChem BioAssay (NCATS), this text covers Potency for twelve compounds.

Records with an inconclusive call do not appear. Calls of active or inactive are those of the source. The call rests on the fitted dose curve; in most records, active means well fitted curve in the direction sought with a large enough effect; inconclusive means small, poorly fitted or top-dose-only effect, or another doubt; inactive means no such curve, though single readings can be large; an effect the other way counts as inactive or inconclusive.

Assay [1] in a line: qHTS of pediatric cancer cell lines to identify multiple opportunities for drug repurposing: Primary screen for BT-12 cells (AID 1347101). Further: nearly all actives have a fitted effect of over 25% in size. The method in brief: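 Cells (500-1,000/well) rested 5 h, then received compounds for 48 h; metabolically active cells were measured by CellTiter-Glo luminescence. Final concentrations spanned up to 46 µM (MIPE, 11-point) or 0.59 nM-46 µM (NPC, 8-point) in primary screens, 11-point in follow-ups.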
A general note: Quantitative high-throughput screening tests each substance at several concentrations.

A short description of assay [2]: qHTS of pediatric cancer cell lines to identify multiple opportunities for drug repurposing: Primary screen for Rh18 cells (AID 1347102). Further: nearly all actives have a fitted effect of over 65% in size. The method in brief: (§1)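 Cells (500-1,000/well) in growth media were settled 5 h at 37 degrees C, then given compounds for 48 h. Viability was read as CellTiter-Glo luminescence. Primary runs used MIPE at 11 points (0.78 nM-46 µM) and NPC at 8 points (0.59 nM-46 µM); follow-ups used 11 points.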

Assay [3] can be described thus: qHTS of pediatric cancer cell lines to identify multiple opportunities for drug repurposing: Primary screen for RD cells (AID 1347104). Further: nearly all actives have a fitted effect of over 55% in size. The method in brief:
(§2)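 Cells plated at 500-1,000/well in growth medium, compounds added after 5 h. MIPE tested at 11 points (from 0.78 nM), NPC at 8 points (from 0.59 nM). CellTiter-Glo luminescence after 48 h; concentration-response curves from primary screen.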

A short description of assay [4]: qHTS of pediatric cancer cell lines to identify multiple opportunities for drug repurposing: Primary screen for MG 63 (6-TG R) cells (AID 1347105). Further: nearly all actives have a fitted effect of over 50% in size. The method in brief: as §2
Assay [5] can be described thus: qHTS of pediatric cancer cell lines to identify multiple opportunities for drug repurposing: Primary screen for control Hh wild type fibroblast cells (AID 1347106).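 Further: series mostly up to about 46 µM; a drop in luminescence marks cytotoxicity and a rise apparent proliferation; nearly all actives have a fitted effect of over 55% in size.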 The gist of the method:
as §1

Assay [6] is described as follows: qHTS of pediatric cancer cell lines to identify multiple opportunities for drug repurposing: Primary screen for Rh30 cells (AID 1347107). Further: series mostly up to about 46 µM; nearly all actives have a fitted effect of over 75% in size. The gist of the method: as §1
The nature of assay [7]: qHTS of pediatric cancer cell lines to identify multiple opportunities for drug repurposing: Primary screen for Rh41 cells (AID 1347108). Further: nearly all actives have a fitted effect of over 70% in size. Further: potency means the concentration at half of the fitted maximal effect. The method in brief:
as §2

Assay [8] can be described thus: qHTS of pediatric cancer cell lines to identify multiple opportunities for drug repurposing: Confirmatory screen for NB1643 cells (AID 1347109). Further: nearly all actives have a fitted effect of over 45% in size. The method in brief:
as §1

Assay [9] can be described thus: qHTS of pediatric cancer cell lines to identify multiple opportunities for drug repurposing: Confirmatory screen for SK-N-MC cells (AID 1347111).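 Further: cells exposed to compound for 48 h before the readout; nearly all actives have a fitted effect of over 70% in size.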 The method in brief: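 Metabolically active cells were quantified by ATP-dependent luminescence (CellTiter-Glo, 15 min at room temperature) following 48 h treatment. Cells had been plated at 500-1,000 per well and settled for 5 h beforehand.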

The nature of assay [10]: qHTS of pediatric cancer cell lines to identify multiple opportunities for drug repurposing: Confirmatory screen for BT-12 cells (AID 1347112). Further: nearly all actives have a fitted effect of over 55% in size. The method in brief: as §1
The nature of assay [11]: qHTS of pediatric cancer cell lines to identify multiple opportunities for drug repurposing: Confirmatory screen for LAN-5 cells (AID 1347113). Further: nearly all actives have a fitted effect of over 65% in size. The method in brief:
as §1

Assay [12] can be described thus: qHTS of pediatric cancer cell lines to identify multiple opportunities for drug repurposing: Confirmatory screen for NB-EBc1 cells (AID 1347115).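 Further: cells exposed to compound for 48 h before the viability read; nearly all actives have a fitted effect of over 45% in size.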 The method in brief: as §1
Assay [13] can be described thus: qHTS of pediatric cancer cell lines to identify multiple opportunities for drug repurposing: Confirmatory screen for SJ-GBM2 cells (AID 1347116). Further: nearly all actives have a fitted effect of over 60% in size. The gist of the method:
(§3)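 Viability measured as metabolically active cells via CellTiter-Glo luminescence following 48 hours of compound exposure, 11-point dilutions in confirmatory testing. 500-1,000 cells/well plated 5 hours before dosing; controls were DMSO and 2.3 µM bortezomib.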

A short description of assay [14]: qHTS of pediatric cancer cell lines to identify multiple opportunities for drug repurposing: Confirmatory screen for control Hh wild type fibroblast cells (AID 1347121). Further: nearly all actives have a fitted effect of over 70% in size. The gist of the method: as §1
A short description of assay [15]: qHTS of pediatric cancer cell lines to identify multiple opportunities for drug repurposing: Confirmatory screen for U-2 OS cells (AID 1347122). Further: nearly all actives have a fitted effect of over 65% in size. The gist of the method: as §1
Assay [16] in a line: qHTS of pediatric cancer cell lines to identify multiple opportunities for drug repurposing: Confirmatory screen for Rh30 cells (AID 1347126). Further: nearly all actives have a fitted effect of over 55% in size. The method in brief: as §1
Assay [17] in a line: qHTS of pediatric cancer cell lines to identify multiple opportunities for drug repurposing: Confirmatory screen for DAOY cells (AID 1347114). Further: nearly all actives have a fitted effect of over 65% in size. The gist of the method:
as §3

The nature of assay [18]: qHTS of pediatric cancer cell lines to identify multiple opportunities for drug repurposing: Confirmatory screen for Rh41 cells (AID 1347123).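 Further: 48 h compound exposure; nearly all actives have a fitted effect of over 60% in size.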 The method in brief: as §1

As for `COc1cc(CC#N)cc(OC)c1OC`, the Potency result in [1], in assay [2], in [3], in assay [4], in [5] and in assay [6] was “inactive” in each case. In assay [7], the Potency result was “inactive”.

Regarding `CN(C)CCc1c[nH]c2ccccc12`, the Potency entry in [1], in [2], in assay [3], in assay [4], in assay [5] and in assay [6] was “inactive” in each case. Further, the Potency result in assay [7] is “inactive”.

For the compound `CCCC[N+]1(C)[C@@H]2CC(OC(=O)[C@H](CO)c3ccccc3)C[C@H]1[C@@H]1O[C@@H]12` (stereo partly drawn), the Potency entry in assay [1], in assay [2], in assay [4], in assay [5], in assay [6] and in assay [7] was “inactive” each time.

As to `COc1ccc(CN2CCNCC2)c(OC)c1OC`, the Potency entry in assay [1], in assay [2], in assay [4], in [5], in assay [6] and in [7] was “inactive” each time.

`C[C@@H]1CN(C2CCC(C#N)(c3ccc(F)cc3)CC2)CC[C@]1(C(=O)O)c1ccccc1` (stereo partly drawn): the Potency entry in assay [1], in assay [2], in [4], in assay [5], in assay [6] and in assay [7] was “inactive” each time.

For `CCOC(=O)C1(c2ccccc2)CCN(CCc2ccc(N)cc2)CC1`, the Potency entry in [1], in assay [2], in [4], in assay [5], in assay [6] and in assay [7] was “inactive” throughout.

Regarding `CNC(=O)NC(O)C(Cl)(Cl)Cl` (stereo not drawn), the Potency result in assay [1], in assay [2], in assay [3], in assay [4], in [5] and in [6] was “inactive” each time. In addition, the Potency result in [7] was “inactive”.

`C#C[C@]1(O)C=C[C@H]2[C@@H]3CCC4=CC(=O)CC[C@@H]4[C@H]3CC[C@@]21CC`: the Potency result in [1], in assay [2], in assay [4], in assay [5], in assay [6] and in assay [7] was “inactive” in each case.

Consider `CCN(Cc1ccc(Cl)nc1)/C(=C/[N+](=O)[O-])NC`, for which the Potency entry in [1], in assay [2], in assay [3], in assay [4], in [5] and in assay [6] was “inactive” throughout. The Potency entry in assay [7] is “inactive”.

Regarding `CN1[C@@H]2CC[C@H]1CC(OC(=O)c1cc(Cl)cc(Cl)c1)C2` (stereo partly drawn), the Potency result in assay [1], in assay [2], in assay [4], in assay [5], in assay [6] and in [7] was “inactive” each time. For the same compound, the Potency result in assay [8], in assay [9], in assay [10], in assay [11], in assay [12] and in [13] was “inactive” in each case. Besides, the Potency entry in assay [14], in [15] and in [16] was “inactive” each time.

With `CCc1ccc(C2CCNCC2)cc1`, the Potency entry in [1], in [2], in [4], in [5], in assay [6] and in assay [7] was “inactive” throughout. The Potency entry in assay [8], in assay [9], in [10], in assay [11], in [17] and in assay [12] was “inactive” each time. Further, the Potency entry in [14], in assay [15], in assay [18] and in assay [16] was “inactive” each time.

In the case of `CC[C@H](O)C(C[C@H](C)N(C)C)(c1ccccc1)c1ccccc1`, the Potency result in assay [1], in assay [2] and in assay [5] was “inactive” in each case. Moreover, the Potency in assay [7] was 44.1 µM (active).
